Source: the antibiotic and cytotoxicity screens of Wong et al. (2023)
Screen size: about 39,000 compounds; about 3,300 (8.5%) were called active. Shown is part of a subset that was picked to be rich in actives.

System: HepG2
Assay: cytotoxicity call (relative viability < 0.9)
Settings: 10 µM

| SMILES | cytotoxicity call |
| --- | --- |
| COc1ccc(NC(=O)Nc2ccc3c(c2)CC(=O)N([C@H](C)CO)C[C@H](C)[C@@H](CN(C)Cc2ccc(Oc4ccccc4)cc2)O3)cc1 | inactive |
| COc1ccc(CN(C)C[C@H]2Oc3c(NC(=O)c4ccc(-c5nccs5)cc4)cccc3C(=O)N([C@@H](C)CO)C[C@@H]2C)cc1 | inactive |
| C[C@@H](O)C#Cc1ccc2c(c1)O[C@H](CN(C)C(=O)c1ccncc1)[C@@H](C)CN([C@@H](C)CO)S2(=O)=O | inactive |
| CC(C)NC(=O)Nc1cccc2c1O[C@@H](CN(C)C(=O)Nc1ccc3c(c1)OCO3)[C@@H](C)CN([C@@H](C)CO)C2=O | inactive |
| COc1ccc(-c2cc(=O)c3c(O)cc(OC)cc3o2)cc1 | inactive |
| Cc1noc(C)c1S(=O)(=O)Nc1ccc2c(c1)C(=O)N([C@@H](C)CO)C[C@H](C)[C@H](CN(C)Cc1ccc(-c3ccccc3)cc1)O2 | inactive |
| C[C@@H]1CN([C@H](C)CO)C(=O)c2cc(NC(=O)Nc3ccccc3)ccc2O[C@@H]1CN(C)Cc1ccc(Oc2ccccc2)cc1 | active |
| CN1C(=O)c2cc(NC(=O)c3ccc(C(F)(F)F)cc3)ccc2OC[C@@H]2O[C@@H](CC(=O)NC3Cc4ccccc4C3)CC[C@@H]21 | active |
| CC/N=C1\S[C@@H](CC(=O)NC)C(=O)N1CC | inactive |
| C[C@H]1CN([C@@H](C)CO)S(=O)(=O)c2ccc(C#CCN(C)C)cc2O[C@@H]1CN(C)Cc1ccc2c(c1)OCO2 | inactive |
| COc1ccc(CN(C)C[C@@H]2OCCCC[C@@H](C)Oc3ccc(NC(=O)Nc4ccc(F)cc4)cc3C(=O)N([C@H](C)CO)C[C@H]2C)cc1 | active |
| CC(=O)Nc1ncc(CN2CCOCC2)s1 | inactive |
| C/C=C/c1cccc(-c2nc(C(=O)NCc3ccc(OC)cc3)cc3c2[C@@H](CCO)N([S@](=O)C(C)(C)C)C3)c1 | inactive |
| O=C(C[C@H]1C[C@@H]2c3cc(NC(=O)c4ccc5c(c4)OCO5)ccc3O[C@@H]2[C@@H](CO)O1)NCCN1CCCCC1 | inactive |
| COc1ccc(S(=O)(=O)N(C)C[C@@H]2OCCCC[C@@H](C)Oc3ccc(NC(=O)C4CCCCC4)cc3C(=O)N([C@@H](C)CO)C[C@@H]2C)cc1 | inactive |
| C[C@H](CO)N1C[C@H](C)[C@H](CN(C)S(=O)(=O)c2ccc(C#N)cc2)Oc2ncc(C#Cc3cccc(F)c3)cc2C1=O | inactive |
| O=C(C[C@@H]1C[C@H]2c3cc(NC(=O)c4ccc5c(c4)OCO5)ccc3O[C@H]2[C@H](CO)O1)NCCc1ccccc1 | inactive |
| C=CCn1c(=O)c2cnc(Nc3ccc(N4CCN(C)CC4)cc3)nc2n1-c1cccc(C(C)(C)O)n1 | active |
| C[C@@H]1CCCCO[C@@H](CN(C)Cc2ccc(C(F)(F)F)cc2)[C@@H](C)CN([C@H](C)CO)C(=O)c2cc(NC(=O)Nc3ccc(C(F)(F)F)cc3)ccc2O1 | inactive |
| C[C@H](CO)N1C[C@H](C)[C@@H](CN(C)Cc2ccc(C(=O)O)cc2)Oc2ccc(NC(=O)Cn3cnnn3)cc2CC1=O | inactive |

| SMILES | cytotoxicity call |
| --- | --- |
| C[C@H](CO)N1C[C@H](C)[C@H](CN(C)Cc2ccc(C(F)(F)F)cc2)Oc2ccc(NC(=O)CCCCCC(=O)Nc3ccccc3N)cc2CC1=O | active |
| Nc1c(C(=O)O)cnc2nc(N3CCOCC3)nn12 | inactive |
| C[C@H](CO)N1C[C@H](C)[C@H](CN(C)Cc2ccccc2F)Oc2cc(C#CC3CC3)ccc2S1(=O)=O | inactive |
| C[C@@H]1CN([C@@H](C)CO)C(=O)c2cc(NS(=O)(=O)c3ccccc3)ccc2O[C@@H](C)CCCCO[C@H]1CN(C)Cc1ccc(C(F)(F)F)cc1 | inactive |
| Cc1noc(C)c1S(=O)(=O)N(C)C[C@H]1OCCCC[C@H](C)Oc2ccc(NS(=O)(=O)c3cn(C)cn3)cc2C(=O)N([C@@H](C)CO)C[C@@H]1C | inactive |
| CCc1nc2ccc(C(=O)NCCCN3CCCC3=O)cn2c1N(CC)C(=O)NCCc1ccccc1 | inactive |
| O=C(C[C@H]1C=C[C@@H](NC(=O)c2ccc3c(c2)OCO3)[C@@H](CO)O1)NCc1ccc(Oc2ccccc2)cc1 | inactive |
| C[C@@H]1CCCCO[C@H](CN(C)C(=O)CCC(F)(F)F)[C@H](C)CN([C@@H](C)CO)C(=O)c2cc(NC(=O)CCCCCC(=O)Nc3ccccc3N)ccc2O1 | inactive |
| COCC#Cc1cnc2c(c1)C(=O)N([C@@H](C)CO)C[C@@H](C)[C@@H](CN(C)C(=O)CCN1CCCCC1)O2 | inactive |
| C[C@H]1CN([C@@H](C)CO)C(=O)Cc2cc(NC(=O)Nc3ccc(C(F)(F)F)cc3)ccc2O[C@H]1CN(C)Cc1ccncc1 | active |
| COc1cccn(CC(=O)N2CCO[C@@H](CCN)C2)c1=O | inactive |
| COC(=O)C1C(O)CCC2CN3CCc4c([nH]c5ccccc45)C3CC21.Cl (stereo not given) | inactive |
| C[C@H](CO)N1C[C@H](C)[C@H](CN(C)C(=O)Cc2ccccc2)OCCCC[C@H](C)Oc2ccc(NC(=O)Nc3ccc(F)cc3)cc2C1=O | inactive |
| Cc1noc(C)c1S(=O)(=O)Nc1ccc2c(c1)C(=O)N([C@@H](C)CO)C[C@@H](C)[C@@H](CN(C)C(=O)Nc1ccc(C(F)(F)F)cc1)OCCCC[C@H](C)O2 | inactive |
| Cc1ccc(-c2ccc3c(c2)O[C@@H](CN(C)C(=O)Nc2ccc(C(F)(F)F)cc2)[C@@H](C)CN([C@H](C)CO)S3(=O)=O)cc1 | active |
| C[C@@H]1CCCCO[C@@H](CN(C)CC2CC2)[C@H](C)CN([C@@H](C)CO)C(=O)c2cc(NS(=O)(=O)c3ccc(Cl)cc3)ccc2O1 | inactive |
| Cc1noc(C)c1S(=O)(=O)Nc1cccc2c1O[C@H](CN(C)C(=O)Nc1ccc3c(c1)OCO3)[C@H](C)CN([C@H](C)CO)C2=O | inactive |
| C[C@@H]1CCCCO[C@@H](CN(C)Cc2ccc3c(c2)OCO3)[C@@H](C)CN([C@@H](C)CO)C(=O)c2cc(NC(=O)Nc3ccc(F)cc3)ccc2O1 | inactive |
| Cn1c(=O)c(C(=O)NCCO)c(O)c2ccccc21 | inactive |
| C[C@@H]1CN([C@@H](C)CO)C(=O)c2c(c3ccccc3n2C)-c2ccccc2CO[C@@H]1CN(C)C(=O)c1cc(Cl)cc(Cl)c1 | active |

| SMILES | cytotoxicity call |
| --- | --- |
| C[C@H](O)C#Cc1ccc2c(c1)O[C@H](CN(C)C(=O)CN(C)C)[C@@H](C)CN([C@H](C)CO)S2(=O)=O | inactive |
| Cn1cnc(S(=O)(=O)N2C[C@H](O)COC[C@H]3O[C@H](CC(=O)NCc4ccc(F)cc4)CC[C@@H]32)c1 | inactive |
| O=c1c(O)cc([C@H]2Oc3cc(O)cc(O)c3C[C@H]2O)c2cc([C@H]3Oc4cc(O)cc(O)c4C[C@H]3O)cc(O)c(O)c1-2 | inactive |
| COc1ccc2c3c(n(c2c1)C)[C@@H](CO)N(C[C@]13CCN(CC1)C(=O)Nc1cccc(c1)F)C(=O)CN1CCOCC1 | inactive |
| CCS(=O)(=O)N1C[C@]2(C1)CN([C@@H](CO)c1[nH]c3cc(ccc3c12)OC)C(=O)Nc1c(noc1C)C | inactive |
| C[C@@H]1CCCCO[C@@H](CN(C)Cc2ccc(C(=O)O)cc2)[C@H](C)CN([C@H](C)CO)C(=O)c2cc(NS(=O)(=O)c3cccs3)ccc2O1 | inactive |
| Cc1cccc2c3c(ccc12)C1=C(C(=O)C3=O)C(C)CO1 (stereo not given) | active |
| CC(C)NC(=O)N(C)C[C@H]1OCCCC[C@H](C)Oc2ccc(NC(=O)Nc3ccccc3)cc2C(=O)N([C@H](C)CO)C[C@@H]1C | inactive |
| COc1ccc(NC(=O)Nc2ccc3c(c2)CC(=O)N([C@@H](C)CO)C[C@H](C)[C@H](CN(C)Cc2ccc(Oc4ccccc4)cc2)O3)cc1 | active |
| O=C(O)c1cc(O[C@@H]2O[C@H](CO)[C@@H](O)[C@H](O)[C@H]2O)c2ccccc2c1O | inactive |
| CN1CCN(C(=O)C[C@H]2CC[C@@H]3[C@@H](COc4ccc(NC(=O)c5cscn5)cc4C(=O)N3C)O2)CC1 | inactive |
| O=C(C[C@H]1CC[C@@H](NC(=O)CN2CCOCC2)[C@@H](CO)O1)NC1CCC1 | inactive |
| Cc1noc(C)c1S(=O)(=O)N(C)C[C@@H]1OCCCC[C@@H](C)Oc2ccc(NC(=O)Nc3ccc(C(F)(F)F)cc3)cc2C(=O)N([C@H](C)CO)C[C@H]1C | inactive |
| CC(C)NC(=O)Nc1ccc2c(c1)C(=O)N([C@H](C)CO)C[C@@H](C)[C@H](CN(C)Cc1ccc(Cl)c(Cl)c1)OCCCC[C@@H](C)O2 | active |
| O=C(C[C@@H]1CC[C@H]2[C@@H](COC[C@@H](O)CN2Cc2ccccc2F)O1)N[C@@H]1CCN(Cc2ccccc2)C1 | inactive |
| CC(C)C(=O)Nc1ccc([N+](=O)[O-])c(C(F)(F)F)c1 | active |
| O=C(C[C@H]1CC[C@H]2[C@@H](COC[C@@H](O)CN2C(=O)c2ccccc2)O1)N1CCOCC1 | inactive |
| C[C@@H]1CN([C@H](C)CO)C(=O)c2cc(NC(=O)Nc3ccc4c(c3)OCO4)ccc2O[C@@H](C)CCCCO[C@@H]1CN(C)Cc1ccccc1 | inactive |
| CC(C)N1C(=O)C[C@@](C(=O)NCCN2CCOCC2)(c2ccc([N+](=O)[O-])cc2)[C@H]1c1ccc(CO)cc1 | inactive |
| COc1ccc(CN(C)C[C@H]2OCCCC[C@@H](C)Oc3ccc(NC(=O)Nc4ccc5c(c4)OCO5)cc3C(=O)N([C@@H](C)CO)C[C@H]2C)cc1 | inactive |
